Activity calls are given as the source filed them.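 The calls were made as follows, unless noted: active = NADPH fluorescence slope more negative than the mean of all samples by about 3 SD, 99.7% confidence; inactive = the rest.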
Key:
[1] = inhibitors of TNFa-induced NFkB p65 translocation, primary screen, imaging, HUVEC, MLSMR starter and 10KST1 sets (AID 438;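 active = inhibition above 20% together with a positive visual image hit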;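 also: compound added about 3h40 before a 20 min TNFalpha stimulation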;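 as to inhibition: signal is the nuclear over cytoplasmic p65 intensity ratio per well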); details: HUVEC TNFa-induced p65 nuclear translocation; cell count: measured here: nuclei count (cytotoxicity indicator), at 2.08 µM unless noted; inhibition: at 2 µM, stronger effect = higher value unless noted
[2] = inhibitors of E-selectin induction by TNFa, primary screen, imaging, HUVEC, immunofluorescence, MLSMR starter and 10KST1 sets (AID 487;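 active = visually confirmed hit in the image check and inhibition above 20%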;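 as to inhibition: signal is fraction of cell area covered by stained E-selectin grains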;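 as to nuclei count: 100% = median nuclei count of all wells on the same plate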); details: HUVEC TNFalpha-induced E-selectin immunofluorescence imaging, at 2 µM; inhibition: stronger effect = higher value; nuclei count: measured here: cell number, toxicity
[3] = DUSP6 inhibitors restoring Erk phosphorylation by chemical complementation, primary imaging in DUSP6-transfected HeLa (AID 609;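 active = compounds giving at least 50% inhibition in the cell-based MKP-3 phosphatase rescue imaging test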;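 as to inhibition: phospho-Erk level distribution per well compared with pooled transfected vehicle control wells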); details: HeLa MKP-3 transfected, phospho-Erk imaging KS statistic, at 10 µM
[4] = biological target: Dual specificity protein phosphatase 6 (Homo sapiens) (UniProt Q16828); assay: as above; details: HeLa MKP-3 transfected, phospho-Erk imaging KS statistic, at 10 µM, stronger effect = higher value
[5] = biological target: Voltage-gated potassium channel subunit beta-2 (Rattus norvegicus) (UniProt P62483); assay: KvBeta enzyme negative modulators, primary screen, biochemical, NADPH fluorescence (AID 622;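 active = fluorescence slope higher than the sample average by over 3 SD, cut at about -0.22 in these data, passing the limit was not always enough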;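 also: slope of raw intensity against log time taken from 70 to 1610 s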); details: recombinant KvBeta, 4-cyanobenzaldehyde reduction, at 10 µM, stronger effect = higher value
[6] = biological target: Voltage-gated potassium channel subunit beta-2 (Rattus norvegicus) (UniProt P62483); assay: KvBeta positive modulators, primary screen, biochemical, NADPH fluorescence (AID 623); details: Recombinant KvBeta, NADPH fluorescence decrease slope, 10 min; at 10 µM; stronger effect = lower value;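 also: fluorescence intensity change per second fitted from 20 to 320 s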
[7] = biological target: Alpha-2C adrenergic receptor (Homo sapiens) (UniProt P18825); assay: modulators of alpha2C/GIRK thallium flux, primary screen, cell-based, HEK293 alpha2C/GIRK1/2 (AID 624;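 active = fluorescence slope after compound addition differing from the mean of all screened samples at 99.7% confidence, in either direction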;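 also: slope of fluorescence ratio to pre-addition baseline per second over 15 to 24 s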); details: thallium flux BTC fluorescence, at 10 µM, actives lie on both sides
[8] = inhibitors of larval lipid processing in zebrafish, primary screen, whole organism, PED6 fluorescence, gall bladder and intestine (AID 686;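 active = a full or partial loss of lipid-probe fluorescence in the fish gall bladder, intestine or both, judged by eye; inactive = no fluorescence loss, or compound toxic to the fish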;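 also: larvae 5 to 7 days old with five fish per well; signal comes from phospholipase A2 cleavage of quenched PED6 carried via bile; overnight exposure to compound and PED6 before scoring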); details: Zebrafish larvae PED6 lipid processing, fluorescence scoring
[9] = inhibitors of Chlamydomonas gravitaxis, primary screen, whole organism, Chlamydomonas reinhardtii, WT vs cilia-less mutant, absorbance, 96-well (AID 463189;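 active = inhibition at or above 50% relative to wild type and mutant plate controls; inactive = inhibition below 50%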;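 also: 0% = wild type cc124 cells in DMSO and 100% = ciliumless bld1 mutant cells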); details: OD600 absorbance, 2 days, at 10 µM, stronger effect = higher value
[10] = biological target: Muscarinic acetylcholine receptor M4 (Homo sapiens) (UniProt P08173); assay: compounds altering M4/GIRK thallium flux, either direction, primary screen, M4 allosteric agonist project, cell-based, HEK293 M4/GIRK, BTC-AM (AID 625;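 active = fluorescence slope after compound addition differing from the mean of all tested samples at 99.7% confidence, mostly higher but some lower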;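 also: thallium influx through GIRK channels coupled to M4 in HEK293 cells with BTC-AM dye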); details: at 10 µM, actives lie on both sides
[11] = inhibitors of mutant huntingtin aggregation, primary screen, imaging, exon1htt(103Q)mCFP cells, high-content imaging (AID 483;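 active = visual image review flags a hit and inhibition of aggregation exceeds 20%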;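 also: compound exposure lasted 3 days before fixation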;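 as to nuclei count: percent of the per-plate median nuclei count of sample wells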); details: exon1htt(103Q)mCFP cell line, aggregate imaging, at 2 µM; inhibition of aggregation: stronger effect = higher value; nuclei count: measured here: cell count, toxicity
[12] = inhibitors of Sendai virus-induced IRF3 signaling, primary screen, TLR/RLR signaling modifier project, cell-based, Sendai virus stimulus, luciferase, 10K MLSCN set (AID 602276;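 active = inhibition at or above 50% at 10 µM; inactive = inhibition below 50%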;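 also: firefly luciferase from ISG56 promoter only with Renilla not read in this screen; 0% = Sendai virus plus DMSO and 100% = medium plus DMSO without virus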); details: HEK293 RL24 IRF3 luciferase reporter, at 10 µM, stronger effect = higher value
[13] = inhibitors of poly I:C-induced TLR3 signaling, primary screen, cell-based, poly I:C stimulus, luciferase, 10K MLSCN set (AID 602277;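 active = inhibition of the reporter signal at or above 50%; inactive = inhibition below 50%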); details: HEK293-TLR3 RL24 IRF3 luciferase reporter, at 10 µM, stronger effect = higher value
[14] = measured here: cell density z-score
[15] = measured here: nuclear c-Myc green intensity z-score
[16] = measured here: nuclear pErk red intensity z-score, stronger effect = higher value

Sequence of Alpha-2C adrenergic receptor (Homo sapiens) (P18825 whole entry, looked up): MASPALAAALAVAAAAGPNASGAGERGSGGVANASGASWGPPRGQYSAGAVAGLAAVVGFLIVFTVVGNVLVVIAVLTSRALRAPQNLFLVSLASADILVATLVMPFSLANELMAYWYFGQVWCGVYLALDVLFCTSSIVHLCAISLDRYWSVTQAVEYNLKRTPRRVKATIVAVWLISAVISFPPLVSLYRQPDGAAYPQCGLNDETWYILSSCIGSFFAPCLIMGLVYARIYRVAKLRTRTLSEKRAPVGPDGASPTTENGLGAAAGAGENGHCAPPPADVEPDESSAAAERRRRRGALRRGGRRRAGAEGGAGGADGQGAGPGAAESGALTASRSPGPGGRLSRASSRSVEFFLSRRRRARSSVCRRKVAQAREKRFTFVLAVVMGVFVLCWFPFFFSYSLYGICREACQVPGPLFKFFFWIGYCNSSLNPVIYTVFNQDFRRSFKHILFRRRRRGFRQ
Sequence of Dual specificity protein phosphatase 6 (Homo sapiens) (Q16828 whole entry, looked up): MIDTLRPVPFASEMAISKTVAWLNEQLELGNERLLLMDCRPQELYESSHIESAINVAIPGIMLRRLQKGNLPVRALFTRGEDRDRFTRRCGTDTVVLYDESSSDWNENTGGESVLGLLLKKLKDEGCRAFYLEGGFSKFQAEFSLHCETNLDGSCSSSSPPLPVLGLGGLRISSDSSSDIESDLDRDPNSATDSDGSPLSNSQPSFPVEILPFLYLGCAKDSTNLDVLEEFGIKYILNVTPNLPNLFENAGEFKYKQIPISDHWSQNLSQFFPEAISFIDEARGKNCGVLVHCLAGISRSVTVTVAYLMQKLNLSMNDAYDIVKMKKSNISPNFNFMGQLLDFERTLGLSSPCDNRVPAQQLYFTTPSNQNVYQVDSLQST
Sequence of Muscarinic acetylcholine receptor M4 (Homo sapiens) (P08173 whole entry, looked up): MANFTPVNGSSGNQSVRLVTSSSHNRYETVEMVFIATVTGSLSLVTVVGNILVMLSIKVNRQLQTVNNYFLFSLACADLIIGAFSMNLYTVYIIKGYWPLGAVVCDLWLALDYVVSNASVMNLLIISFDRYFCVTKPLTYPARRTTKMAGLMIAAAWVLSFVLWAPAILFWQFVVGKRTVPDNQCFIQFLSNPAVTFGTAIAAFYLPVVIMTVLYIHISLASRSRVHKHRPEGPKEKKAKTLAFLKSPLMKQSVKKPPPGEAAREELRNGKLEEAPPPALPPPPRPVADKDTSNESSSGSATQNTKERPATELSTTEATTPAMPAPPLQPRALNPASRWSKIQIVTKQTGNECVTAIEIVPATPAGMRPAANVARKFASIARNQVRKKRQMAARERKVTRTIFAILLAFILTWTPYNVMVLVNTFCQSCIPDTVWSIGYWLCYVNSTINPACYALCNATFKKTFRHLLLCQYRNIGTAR
Sequence of Voltage-gated potassium channel subunit beta-2 (Rattus norvegicus) (P62483 whole entry, looked up): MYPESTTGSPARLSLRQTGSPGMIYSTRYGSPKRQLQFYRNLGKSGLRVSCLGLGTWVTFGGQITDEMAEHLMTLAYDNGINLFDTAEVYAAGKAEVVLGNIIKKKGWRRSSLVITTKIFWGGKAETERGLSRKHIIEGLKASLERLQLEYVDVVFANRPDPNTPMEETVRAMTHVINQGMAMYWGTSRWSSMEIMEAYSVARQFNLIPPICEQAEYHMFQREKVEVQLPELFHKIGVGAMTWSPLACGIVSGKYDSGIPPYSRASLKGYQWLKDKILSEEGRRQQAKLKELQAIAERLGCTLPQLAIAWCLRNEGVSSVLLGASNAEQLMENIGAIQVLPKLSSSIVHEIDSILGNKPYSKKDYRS

SMILES: O=C(Nc1ccncc1)c1c(O)c2ccccc2n(Cc2ccccc2)c1=O
- cell count [1]: 544
- inhibition [1]: -4.5% [at 2 µM, stronger effect = higher value, 0% TNFa-plus-vehicle, 100% no-TNFa wells] (inactive)
- inhibition [2]: -23.1% (inactive)
- nuclei count [2]: 145%
- z-score ([3]; measured here: cell density z-score, cells stimulated with TPA for 15 min): -0.126
- z-score ([3]; measured here: nuclear c-Myc green intensity z-score, cells stimulated with TPA for 15 min): -1.62
- z-score ([3]; measured here: nuclear pErk red intensity z-score, stronger effect = higher value, cells stimulated with TPA for 15 min): -0.473
- inhibition [4]: 10.5% [cells stimulated with TPA for 15 min] (inactive)
- fluorescence slope [5]: -0.32 (inactive)
- NADPH fluorescence slope [6]: 2.5e-05 (inactive)
- slope [7]: 0.00467 (inactive)
- outcome [8]: inactive [screened at 20 µM (by protocol)]
- inhibition [9]: 30.8% (inactive)

SMILES: O=c1[nH]c2ccccc2c(=O)n1-c1cccc(Cl)c1
- cell count [1]: 545
- inhibition [1]: -5.4% (inactive)
- inhibition [2]: 40% (inactive)
- nuclei count [2]: 129%
- z-score [3, 14]: -1.11
- z-score [3, 15]: 2.35
- z-score [3, 16]: 0.728
- inhibition [4]: -18.6% (inactive)
- fluorescence slope [5]: -0.461 (inactive)
- NADPH fluorescence slope [6]: -7e-06 (inactive)
- slope [7]: 0.00622 (inactive)
- outcome [8]: inactive
- inhibition [9]: 11.1% (inactive)

SMILES: CCCCC1(CN2CCCC2=O)C(=O)NC(=O)NC1=O
- cell count [1]: 325
- inhibition [1]: -24.8% (inactive)
- inhibition [2]: -135% (inactive)
- nuclei count [2]: 118%
- z-score [3, 14]: 0.342
- z-score [3, 15]: -1.01
- z-score [3, 16]: -1.02
- inhibition [4]: 3.5% (inactive)
- fluorescence slope [5]: -0.467 (inactive)
- NADPH fluorescence slope [6]: 1.5e-05 (inactive)
- slope [7]: 0.00649 (inactive)
- outcome [8]: inactive
- inhibition [9]: 32.8% (inactive)

SMILES: Cc1c(N=Cc2c(O)n(CCc3ccccc3)c(=O)[nH]c2=O)c(=O)n(-c2ccccc2)n1C
- cell count [1]: 613
- inhibition [1]: -20.6% (inactive)
- inhibition [2]: -12.1% (inactive)
- nuclei count [2]: 104%
- z-score [3, 14]: 1.02
- z-score [3, 15]: -1.15
- z-score [3, 16]: -0.939
- inhibition [4]: 14.4% (inactive)
- fluorescence slope [5]: -0.465 (inactive)
- NADPH fluorescence slope [6]: -1.6e-05 (inactive)
- slope [7]: 0.00632 (inactive)
- outcome [8]: inactive
- inhibition [9]: 41.8% (inactive)

SMILES: COc1ccc(C(=O)CN2CCOCC2)cc1F
- cell count [1]: 662
- inhibition [1]: -8.3% (inactive)
- inhibition [2]: -111% (inactive)
- nuclei count [2]: 168%
- z-score [3, 14]: -0.933
- z-score [3, 15]: 0.019
- z-score [3, 16]: -0.631
- inhibition [4]: 5.57% (inactive)
- fluorescence slope [5]: -0.506 (inactive)
- NADPH fluorescence slope [6]: -5.2e-05 (inactive)
- slope [7]: 0.0047 (inactive)
- outcome [8]: inactive
- inhibition [9]: 0.889% (inactive)

SMILES: O=c1c(C=NCCN2CCNCC2)c(O)n(C2CCCCC2)c(=O)n1C1CCCCC1
- cell count [1]: 583
- inhibition [1]: -5.8% (inactive)
- inhibition [2]: -162% (inactive)
- nuclei count [2]: 138%
- z-score [3, 14]: 0.0473
- z-score [3, 15]: 0.939
- z-score [3, 16]: 0.718
- inhibition [4]: 3.97% (inactive)
- fluorescence slope [5]: -0.516 (inactive)
- NADPH fluorescence slope [6]: -3.1e-05 (inactive)
- slope [7]: 0.00535 (inactive)
- outcome [8]: inactive
- inhibition [9]: 2.5% (inactive)

SMILES: Nc1c(C(=O)NCc2ccco2)c2nc3ccccc3nc2n1Cc1ccc(F)cc1
- cell count [1]: 678
- inhibition [1]: 12.5% (inactive)
- inhibition [2]: -9% (inactive)
- nuclei count [2]: 108%
- z-score [3, 14]: 0.15
- z-score [3, 15]: 1.06
- z-score [3, 16]: -0.878
- inhibition [4]: -7.67% (inactive)
- fluorescence slope [5]: -0.236 (inactive)
- NADPH fluorescence slope [6]: -1e-05 (inactive)
- fluorescence slope [10]: 0.00698 (inactive)
- outcome [8]: inactive
- inhibition [9]: 34.8% (inactive)

SMILES: CC1(C)NCCN2C(=O)CSC21 (stereo not drawn)
- cell count [1]: 652
- inhibition [1]: -12.6% (inactive)
- inhibition [2]: -216% (inactive)
- nuclei count [2]: 158%
- z-score [3, 14]: 0.771
- z-score [3, 15]: 0.411
- z-score [3, 16]: 0.0731
- inhibition [4]: 4.72% (inactive)
- fluorescence slope [5]: -0.493 (inactive)
- NADPH fluorescence slope [6]: -5.8e-05 (inactive)
- fluorescence slope [10]: 0.00571 (inactive)
- outcome [8]: inactive
- inhibition [9]: 9.56% (inactive)

SMILES: CCCCCCC(N)CC(=O)O (stereo not drawn)
- cell count [1]: 689
- inhibition [1]: 2.4% (inactive)
- inhibition of aggregation [11]: -9.8% (inactive)
- nuclei count [11]: 116%
- inhibition [2]: 42.8% (inactive)
- nuclei count [2]: 80.1%
- fluorescence slope [5]: -0.456 (inactive)
- NADPH fluorescence slope [6]: -3e-05 (inactive)
- slope [7]: 0.00377 (inactive)
- inhibition [12]: 9.07% (inactive)
- inhibition [13]: 28% (inactive)

SMILES: O=C(c1ccco1)C12CN3CN(CN(C3)C1)C2
- cell count [1]: 403
- inhibition [1]: -7% (inactive)
- inhibition [2]: -98.3% (inactive)
- nuclei count [2]: 165%
- z-score [3, 14]: -0.216
- z-score [3, 15]: 0.212
- z-score [3, 16]: 0.209
- inhibition [4]: 17.4% (inactive)
- fluorescence slope [5]: -0.431 (inactive)
- NADPH fluorescence slope [6]: -0.000115 (inactive)
- fluorescence slope [10]: 0.00486 (inactive)
- outcome [8]: inactive
- inhibition [9]: -4.37% (inactive)

SMILES: COc1ccccc1-n1c(O)c(C=NCCCn2ccnc2)c(=O)[nH]c1=O
- cell count [1]: 752
- inhibition [1]: 3.4% (inactive)
- inhibition [2]: -23.3% (inactive)
- nuclei count [2]: 150%
- z-score [3, 14]: -0.173
- z-score [3, 15]: -0.884
- z-score [3, 16]: 0.0227
- inhibition [4]: 7.83% (inactive)
- fluorescence slope [5]: -0.426 (inactive)
- NADPH fluorescence slope [6]: -4.1e-05 (inactive)
- fluorescence slope [10]: 0.00527 (inactive)
- outcome [8]: inactive
- inhibition [9]: 5.72% (inactive)

SMILES: Cn1c(=O)cc(OCC(=O)N2CCN(C3CCCCC3)CC2)c2ccccc21
- cell count [1]: 535
- inhibition [1]: -5.5% (inactive)
- inhibition of aggregation [11]: 14.2% (inactive)
- nuclei count [11]: 81.7%
- inhibition [2]: -119% (inactive)
- nuclei count [2]: 113%
- fluorescence slope [5]: -0.533 (inactive)
- NADPH fluorescence slope [6]: -5e-05 (inactive)
- slope [7]: 0.00729 (inactive)
- inhibition [12]: 2.25% (inactive)
- inhibition [13]: 55.3% (active)

SMILES: COC(=O)C(O)(c1ccc(NC(=O)c2ccco2)c(OC)c1)C(F)(F)F (stereo not drawn)
- cell count [1]: 569
- inhibition [1]: 3.2% (inactive)
- inhibition [2]: 1% (inactive)
- nuclei count [2]: 152%
- z-score [3, 14]: -0.555
- z-score [3, 15]: 0.637
- z-score [3, 16]: 1.11
- inhibition [4]: -3.97% (inactive)
- fluorescence slope [5]: -0.43 (inactive)
- NADPH fluorescence slope [6]: -5.3e-05 (inactive)
- fluorescence slope [10]: 0.00513 (inactive)
- outcome [8]: inactive
- inhibition [9]: 0.634% (inactive)

SMILES: NCC1(c2ccc3c(c2)OCCO3)CCCC1
- cell count [1]: 634
- inhibition [1]: 8.6% (inactive)
- inhibition [2]: -19.9% (inactive)
- nuclei count [2]: 120%
- z-score [3, 14]: -0.692
- z-score [3, 15]: -0.463
- z-score [3, 16]: 0.187
- inhibition [4]: -13.3% (inactive)
- fluorescence slope [5]: -0.453 (inactive)
- NADPH fluorescence slope [6]: -2.2e-05 (inactive)
- fluorescence slope [10]: 0.0056 (inactive)
- outcome [8]: inactive
- inhibition [9]: -6.44% (inactive)
